Bioassay records deposited in PubChem BioAssay by National Center for Advancing Translational Sciences (NCATS).
DT40 TDP1 no CPT: qHTS for Inhibitors of human tyrosyl-DNA phosphodiesterase 1 (TDP1): qHTS in cells in absence of CPT; DT40 Tdp1-/- hTDP1 cells, no CPT, ATP luminescence, 48 h; Potency, µM (series often up to 46.2 µM), without a hit: at the highest dose activity change, negative = growth inhibition, hits mostly inhibitors; hit rate 15% among 420,000; further: potency means the concentration at half of the fitted maximal effect; nearly all actives have a fitted effect of over 55% in size
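Compound effects on proliferation are scored in DT40 Tdp1-/-;hTDP1 cells in the absence of CPT. ATP levels (CellTiter-Glo luminescence) are recorded after a ≥48 hr, 37 °C incubation.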
IL-1B inflam inh: blocks inflammasome-driven IL-1 beta release; THP-1 LPS/ATP IL-1B secretion, AlphaLISA, 16 h; active compounds read low; activity change, % at 57.5 µM; hit rate 4.7% among 360,000; AID 743279; in the data active means activity change below about -50%; inconclusive means mostly about -30% to -49%
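Secreted IL-1B measured by AlphaLISA bead assay after 16 h compound exposure of THP-1 cells; compounds (final up to 57.5 uM) added 1 h before LPS (250 ng/mL) and ATP (1.25 mM) stimulation; lower signal means less secretion.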
HT1080-NT tox: kills 2HG-producing HT-1080-NT fibrosarcoma cells | AID 686970 | HT-1080-NT fibrosarcoma viability, CellTiter-Glo ATP luminescence, 48 h | hit rate 1.6% among 360,000 | Potency, µM (highest dose often 46.1 µM), without a hit: top-dose activity, negative = less viability, hits mostly cytotoxic;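 further: NT is the 2HG producing partner of a matched IDH1 knockdown line; potency means the concentration at half of the fitted maximal effect; 0% = DMSO-treated cells and -100% = media-only wells without cells; nearly all actives have a fitted effect of over 55% in size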
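HT-1080-NT fibrosarcoma cells (2HG-overproducing), 750 cells/well in RPMI with 5% FBS, dosed after 2 h and incubated 48 h at 37C. CellTiter-Glo luminescence normalized to DMSO and no-cell wells; concentration-response curves fitted and classed.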
HT1080 IDH1KD tx: HT-1080 IDH1 knockdown cell toxicity (counter line); hit rate 2% among 360,000; Potency, µM (titrated, usually from 46.1 µM), for the others: top-dose activity, negative = toxicity, hits mostly cytotoxic; HT-1080 IDH1 knockdown viability, ATP luminescence, 48 h; AID 686971;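 further: potency means the concentration at half of the fitted maximal effect; 0% = DMSO wells and -100% = cell-free medium wells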
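After a 2 h attachment period, IDH1KD HT-1080 cells took pin-transferred compound for 48 h at 37 °C; ATP-based luminescence after 10 min room-temperature reagent incubation reported viability.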
DT40 TDP1 CPT: DT40-hTDP1 cell growth loss with CPT. chicken DT40 Tdp1-/-;hTDP1 cells + 20 nM CPT, ATP luminescence, 48 h. Potency, µM (doses to about 46.2 µM), inactives show top-dose activity change, negative = growth inhibition, actives largely listed as inhibitors. hit rate 12% among 420,000; further: potency means the concentration at half of the fitted maximal effect; nearly all actives have a fitted effect of over 55% in size
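Chicken DT40 Tdp1-/- cells complemented with human TDP1, 400 cells/well, exposed to compounds plus 20 nM camptothecin for at least 48 h at 37 C; viability read as ATP content by CellTiter-Glo luminescence.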
Starred values were filed as active, the others as inactive; ? = inconclusive; · = not tested or not shown; ! = not active in a repeat; [ ] = another dose, or the depositor's remark. Shown are actives, neighbours in structure and some others; about 19% of the full set was active somewhere. Unless noted, the call rests on the fitted dose curve; in most records, active means well fitted curve in the direction sought with a large enough effect; inconclusive means small, poorly fitted or top-dose-only effect, or another doubt; inactive means no such curve, though single readings can be large; an effect the other way counts as inactive or inconclusive. Unless noted, on the % scale 0 is the no-effect control and ±100 the full control effect.

SMILES	DT40 TDP1 no CPT	IL-1B inflam inh	HT1080-NT tox	HT1080 IDH1KD tx	DT40 TDP1 CPT
O=C(NCC(c1ccco1)S(=O)(=O)c1cccs1)c1ccc(F)c(F)c1 (stereo not given)	16µM*	·	·	·	13µM*
COc1cccc2c1Oc1cc([N+](=O)[O-])cc(N(C)C(C)=O)c1C=C2	21µM*	2	-9%	-3%	?
Nc1ncnc2c1ncn2[C@@H]1O[C@H](C(=O)NCCCN2CCCC2=O)[C@@H](O)[C@H]1O	15%	10	18%	26%	0%
CCCCOC(=O)c1ccc(NC(=O)/C=C/c2cccs2)cc1	?	-4	-20%	-26%	?
COc1ccc(-n2c(O)c(/C=N/NS(=O)(=O)c3cccc([N+](=O)[O-])c3)c3ccccc3c2=O)cc1OC	18µM*	34	-1%	11%	23µM*
CCC(C)[C@H](NC(=O)N1CCn2c1nc1ccccc12)C(=O)NCCc1ccccc1 (stereo not given in full)	?	-59*	-1%	-18%	21µM*
CC(=O)NCCc1nc2ccccc2n1CCCCOc1ccccc1	13µM*	39	-1%	0%	?
c1ccc(-n2cc(CNCCc3cscn3)c(-c3ccc4c(c3)OCO4)n2)cc1	23µM*	-73*	?	?	?
CC(C)N1CCC1(C)C(=O)Nc1nccc2cccnc12 (stereo not given)	5.2µM*	0	7%	2%	4.1µM*
CN(c1ccccc1)S(=O)(=O)c1ccc(NC(=O)c2cccs2)cc1	?	-60*	-8%	?	?
CC(C)C[C@H]1CNC(=O)C(=O)N1C[C@H]1CCCN1C[C@H](CC(C)C)N1C[C@H](Cc2ccccc2)N(CC2CCCCC2)C(=O)C1=O	3%	9	11%	14%	-2%
CCOc1cc(N2CCOCC2)c(OCC)cc1NC(=O)COc1ccccc1[N+](=O)[O-]	?	-80*	-3%	-6%	-10%
C/C(=N\NC(=S)NCC(C)(C)C)c1cc(F)cc(F)c1O	15µM*	-110*	-15%	?	15µM*
COc1ccc(O)c(-c2cc(-c3ccc(F)cc3)n[nH]2)c1	?	-51*	?	23µM*	-25%
NS(=O)(=O)c1cccc(NC(=O)CN2CCc3ccccc32)c1	-2%	33	-16%	-7%	?
COc1cc(OC)cc(C(=O)NCc2ccc(-n3cccc3)cc2)c1	?	-17	-19%	?	18µM*
C[C@@H]1CN([C@@H](C)CO)C(=O)CCCn2nncc2CO[C@@H]1CN(C)S(=O)(=O)c1cccc(C#N)c1	-18%	-5	-1%	-4%	-2%
CCOc1ccc(-c2csc(NNC3=NCCCCC3)n2)cc1	21µM*	-102*	-6%	-13%	10µM*
O=C1c2cccc(OCC(=O)N3CCCc4ccccc43)c2CCN1Cc1ccc(Br)cc1	18µM*	-22	-27%	?	18µM*
O=Cc1cccn1-c1ccc2ccccc2c1	10%	20	4%	6%	4%
Cn1nc(C(=O)N2CCN(c3ccc(Cl)cc3)CC2)c2c1-c1ccccc1S(=O)(=O)C2	?	-58*	-2%	-15%	16µM*
CO/N=C\CC(=O)Nc1ccc(Cl)c(Cl)c1	?	11	8.2µM*	6.5µM*	?
CCOC(=O)c1c(C)[nH]c(C)c1S(=O)(=O)N(C)CC(=O)Nc1cccc(C)c1	-14%	17	-3%	-1%	-26%
COC(=O)Nc1ccc(S(=O)(=O)N2CCCc3cccc(O)c32)cc1	10µM*	56	?	?	13µM*
O=C(/C=C/c1c(F)cccc1Cl)NCc1ccc2c(c1)OCO2	6%	0	6%	1%	28%
CC(=O)Nc1c(O)[nH]c2ccccc12	0%	21	0%	10%	-16%
CCCc1ccc(C(=O)CN2C(=O)C(=O)N(C3CCCC3)C2=O)cc1	2%	17	8%	1%	-14%
O=C(O)CCC(=O)N1N=C(c2c(-c3ccccc3)c3cc(Cl)ccc3[nH]c2=O)CC1c1ccco1 (stereo not given)	-4%	1	12%	9%	5%
